This is one part of a sample in which the strongest signals are shown more often than they occur.
Columns and labels:
Assay in all cases: glycan array binding signal (z-score within array); higher = stronger binding
Conditions in all cases: glycan notation: IUPAC condensed, linker removed
[1] = target: Fuc(a1-2)Gal(b1-3)GlcNAc(b1-3)Gal(b1-4)Glc
Procedure, shortened: (§1)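 The binding signal is a Z-score computed within each array. Data were drawn from 3228 arrays in the Consortium for Functional Glycomics database, restricted to those with a known protein sequence. Scores were averaged over arrays of the same protein sequence at different concentrations or buffers, and over linkers, and negative values can be taken as non-binding.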

[2] = target: Fuc(a1-2)Gal(b1-3)GlcNAc(b1-3)[Fuc(a1-2)Gal(b1-3)GlcNAc(b1-6)]GalNAc
Procedure, shortened: as §1

[3] = target: Fuc(a1-2)Gal(b1-4)GlcNAc(b1-2)[Fuc(a1-2)Gal(b1-4)GlcNAc(b1-4)]Man(a1-3)[Fuc(a1-2)Gal(b1-4)GlcNAc(b1-2)Man(a1-6)]Man(b1-4)GlcNAc(b1-4)GlcNAc
Procedure, shortened: as §1

Fuc(a1-2)Gal6S(b1-4)Glc = target: Fuc(a1-2)Gal6S(b1-4)Glc
Procedure, shortened: as §1

[4] = target: Fuc(a1-2)[Gal(a1-3)]Gal(b1-3)GlcNAc(b1-6)GalNAc
Procedure, shortened: as §1

[5] = target: Fuc(a1-2)[Gal(a1-4)]Gal(b1-4)GlcNAc
Procedure, shortened: as §1

[6] = target: Fuc(a1-2)[GalNAc(a1-3)]Gal(b1-4)GlcNAc(b1-2)Man(a1-3)[Fuc(a1-2)[GalNAc(a1-3)]Gal(b1-4)GlcNAc(b1-2)Man(a1-6)]Man(b1-4)GlcNAc(b1-4)GlcNAc
Procedure, shortened: as §1

[7] = target: Fuc(a1-3)[GalNAc(b1-4)]GlcNAc
Procedure, shortened: as §1

Gal(a1-3)Gal(b1-3)GlcNAc = target: Gal(a1-3)Gal(b1-3)GlcNAc
Procedure, shortened: as §1

[8] = target: Gal(a1-3)Gal(b1-3)GlcNAc(b1-2)Man
Procedure, shortened: as §1

[9] = target: Gal(b1-3)GalNAc(b1-4)Gal(b1-4)Glc
Procedure, shortened: as §1

[10] = target: Gal(b1-3)GlcNAc(a1-6)Gal(b1-4)GlcNAc
Procedure, shortened: as §1

Gal(b1-3)GlcNAc(b1-2)Man = target: Gal(b1-3)GlcNAc(b1-2)Man
Procedure, shortened: as §1

[11] = target: Gal(b1-3)GlcNAc(b1-2)Man(a1-3)[Gal(b1-3)GlcNAc(b1-2)Man(a1-6)]Man(b1-4)GlcNAc(b1-4)[Fuc(a1-6)]GlcNAc
Procedure, shortened: as §1

[12] = target: Gal(b1-3)GlcNAc(b1-6)GalNAc
Procedure, shortened: as §1

[13] = target: Gal(b1-3)[Fuc(a1-4)]GlcNAc(b1-3)Gal(b1-3)[Fuc(a1-4)]GlcNAc
Procedure, shortened: as §1

[14] = target: Gal(b1-4)GlcNAc(b1-2)Man(a1-3)[GlcNAc(b1-2)Man(a1-6)]Man(b1-4)GlcNAc(b1-4)GlcNAc
Procedure, shortened: as §1

[15] = target: Gal(b1-4)GlcNAc(b1-2)[Gal(b1-4)GlcNAc(b1-6)]Man(a1-6)[Gal(b1-4)GlcNAc(b1-2)Man(a1-3)]Man(b1-4)GlcNAc(b1-4)[Fuc(a1-6)]GlcNAc
Procedure, shortened: as §1

[16] = target: Gal(b1-4)GlcNAc(b1-2)[Gal(b1-4)GlcNAc(b1-6)]Man(a1-6)[GlcNAc(b1-4)][Gal(b1-4)GlcNAc(b1-2)Man(a1-3)]Man(b1-4)GlcNAc(b1-4)GlcNAc
Procedure, shortened: as §1

[17] = target: Gal(b1-4)GlcNAc(b1-3)Gal(b1-4)GlcNAc(b1-3)Gal(b1-4)GlcNAc(b1-3)Gal(b1-4)GlcNAc(b1-3)Gal(b1-4)GlcNAc(b1-3)Gal(b1-4)GlcNAc(b1-2)Man(a1-3)[Gal(b1-4)GlcNAc(b1-3)Gal(b1-4)GlcNAc(b1-3)Gal(b1-4)GlcNAc(b1-3)Gal(b1-4)GlcNAc(b1-3)Gal(b1-4)GlcNAc(b1-3)Gal(b1-4)GlcNAc(b1-2)Man(a1-6)]Man(b1-4)GlcNAc(b1-4)GlcNAc
Procedure, shortened: as §1

[18] = target: Gal(b1-4)GlcNAc(b1-3)[Fuc(a1-3)GlcNAc(b1-6)]Gal(b1-4)Glc
Procedure, shortened: as §1

Gal3S6S(b1-4)GlcNAc = target: Gal3S6S(b1-4)GlcNAc
Procedure, shortened: as §1

Gal4S(b1-4)GlcNAc = target: Gal4S(b1-4)GlcNAc
Procedure, shortened: as §1

Gal6S(b1-4)Glc6S = target: Gal6S(b1-4)Glc6S
Procedure, shortened: as §1

Gal6S(b1-4)GlcNAc = target: Gal6S(b1-4)GlcNAc
Procedure, shortened: as §1

Gal6S(b1-4)GlcNAc6S = target: Gal6S(b1-4)GlcNAc6S
Procedure, shortened: as §1

[19] = target: GalNAc(b1-3)Gal(a1-4)Gal(b1-4)GlcNAc
Procedure, shortened: as §1

[20] = target: GlcNAc(a1-4)Gal(b1-4)GalNAc
Procedure, shortened: as §1

[21] = target: GlcNAc(b1-2)Man(a1-3)[GlcNAc(b1-2)Man(a1-6)]Man(b1-4)GlcNAc(b1-4)GlcNAc
Procedure, shortened: as §1

[22] = target: GlcNAc(b1-2)[GlcNAc(b1-4)]Man(a1-3)[GlcNAc(b1-4)][GlcNAc(b1-2)Man(a1-6)]Man(b1-4)GlcNAc(b1-4)GlcNAc
Procedure, shortened: as §1

[23] = target: GlcNAc(b1-3)Gal(b1-4)GlcNAc(b1-3)Gal(b1-4)GlcNAc(b1-2)[GlcNAc(b1-3)Gal(b1-4)GlcNAc(b1-3)Gal(b1-4)GlcNAc(b1-6)]Man(a1-6)[GlcNAc(b1-3)Gal(b1-4)GlcNAc(b1-3)Gal(b1-4)GlcNAc(b1-2)Man(a1-3)]Man(b1-4)GlcNAc(b1-4)[Fuc(a1-6)]GlcNAc
Procedure, shortened: as §1

[24] = target: GlcNAc(b1-3)Gal(b1-4)GlcNAc(b1-3)Gal(b1-4)GlcNAc(b1-3)Gal(b1-4)GlcNAc(b1-3)Gal(b1-4)GlcNAc(b1-2)Man(a1-3)[GlcNAc(b1-3)Gal(b1-4)GlcNAc(b1-3)Gal(b1-4)GlcNAc(b1-3)Gal(b1-4)GlcNAc(b1-3)Gal(b1-4)GlcNAc(b1-2)Man(a1-6)]Man(b1-4)GlcNAc(b1-4)GlcNAc
Procedure, shortened: as §1

[25] = target: GlcNAc(b1-3)Gal(b1-4)GlcNAc(b1-6)[GlcNAc(b1-3)]Gal(b1-4)GlcNAc
Procedure, shortened: as §1

[26] = target: GlcNAc(b1-4)[GlcNAc(b1-6)]GalNAc
Procedure, shortened: as §1

[27] = target: Man(a1-2)Man(a1-2)Man(a1-3)Man
Procedure, shortened: as §1

[28] = target: Man(a1-2)Man(a1-2)Man(a1-6)[Man(a1-3)]Man
Procedure, shortened: as §1

[29] = target: Man(a1-2)Man(a1-3)[Man(a1-2)Man(a1-6)]Man(a1-6)[Man(a1-2)Man(a1-2)Man(a1-3)]Man
Procedure, shortened: as §1

[30] = target: Man(a1-3)[Man(a1-6)]Man(a1-6)[Man(a1-2)Man(a1-3)]Man(b1-4)GlcNAc(b1-4)GlcNAc
Procedure, shortened: as §1

[31] = target: Neu5Ac(a2-3)Gal(b1-3)GlcNAc(b1-4)Gal(b1-4)Glc
Procedure, shortened: as §1

[32] = target: Neu5Ac(a2-3)Gal(b1-3)[Neu5Ac(a2-6)]GalNAc
Procedure, shortened: as §1

[33] = target: Neu5Ac(a2-3)Gal(b1-4)GlcNAc(b1-3)GalNAc
Procedure, shortened: as §1

[34] = target: Neu5Ac(a2-3)Gal(b1-4)GlcNAc6S
Procedure, shortened: as §1

[35] = target: Neu5Ac(a2-3)Gal(b1-4)[Fuc(a1-3)]GlcNAc(b1-3)Gal(b1-4)GlcNAc
Procedure, shortened: as §1

[36] = target: Neu5Ac(a2-3)Gal(b1-4)[Fuc(a1-3)]GlcNAc6S
Procedure, shortened: as §1

[37] = target: Neu5Ac(a2-3)GalNAc(b1-4)GlcNAc
Procedure, shortened: as §1

[38] = target: Neu5Ac(a2-3)[GalNAc(b1-4)]Gal(b1-4)GlcNAc
Procedure, shortened: as §1

[39] = target: Neu5Ac(a2-6)Gal(b1-4)GlcNAc(b1-2)Man
Procedure, shortened: as §1

[40] = target: Neu5Ac(a2-6)Gal(b1-4)GlcNAc(b1-2)Man(a1-3)[GlcNAc(b1-2)Man(a1-6)]Man(b1-4)GlcNAc(b1-4)GlcNAc
Procedure, shortened: as §1

[41] = target: Neu5Ac(a2-6)Gal(b1-4)GlcNAc(b1-2)Man(a1-3)[Man(a1-6)]Man(b1-4)GlcNAc(b1-4)GlcNAc
Procedure, shortened: as §1

[42] = target: Neu5Ac(a2-6)Gal(b1-4)GlcNAc(b1-2)Man(a1-6)Man(b1-4)GlcNAc(b1-4)GlcNAc
Procedure, shortened: as §1

[43] = target: Neu5Ac(a2-6)Gal(b1-4)GlcNAc(b1-2)Man(a1-6)[Man(a1-3)]Man(b1-4)GlcNAc(b1-4)GlcNAc
Procedure, shortened: as §1

[44] = target: Neu5Ac(a2-6)Gal(b1-4)GlcNAc(b1-2)[Neu5Ac(a2-6)Gal(b1-4)GlcNAc(b1-4)]Man(a1-3)[GlcNAc(b1-4)][Neu5Ac(a2-6)Gal(b1-4)GlcNAc(b1-2)[Neu5Ac(a2-6)Gal(b1-4)GlcNAc(b1-6)]Man(a1-6)]Man(b1-4)GlcNAc(b1-4)GlcNAc
Procedure, shortened: as §1

B1: GS7807P-bth-537-23-537 (Bacteroides thetaiotaomicron) (protein)
chain: NYENINSNPYEAPDLSADGYALGSAMNNLAGCVVSPDVNTAQFTDCLLGGPLGGYFADSNAGFTETISNFNPKDDWSRVFLKSDKIIPTLYSNLTQVKLVSQNTNDPVPYAIAQVIKVAAMHRVTDAFGPIPYSQIGANGEIATPYDSQEVTYNTFFDELNAAIATLNENSNEQLVPTADYIYKGDVKKWIRFANSLKLRLAIRIAYANPVKAQQMAEEAVNPANGGVIESNADNATWNYFETSQNPIYVATRYNQVQTSDHGGVPCLTGGDTHAAADIICYMNGYKDNRREKFFTKSEWAGQDYVGMRRGIVIPELKTTGHKYSGVNIAPTSPLYWMNAAEVAFLRAEGQAVFNFSMGGTAESFYNQGIRLSFEQWGADGVEDYLKDDVNKPTAYTDPAGTNTYQNALSNITIKWNDSADKEEKQERIIVQKWIANWQLGNEAWADFRRTGYPKLIPVKENKSGGVVDSEKGARRMPYPLDEFVSNKANVEYAIANYLHGADNMATDVWWASKK
glycan array binding signal (z-score) [1]: -0.288
glycan array binding signal (z-score) [2]: 5.33
glycan array binding signal (z-score) [3]: -0.271
glycan array binding signal (z-score) (Fuc(a1-2)Gal6S(b1-4)Glc): 0.294
glycan array binding signal (z-score) [4]: 2.94
glycan array binding signal (z-score) [5]: -0.331
glycan array binding signal (z-score) [6]: 3.7
glycan array binding signal (z-score) [7]: 0.192
glycan array binding signal (z-score) (Gal(a1-3)Gal(b1-3)GlcNAc): 0.94
glycan array binding signal (z-score) [8]: 1.1
glycan array binding signal (z-score) [9]: 0.496
glycan array binding signal (z-score) [10]: -0.173
glycan array binding signal (z-score) (Gal(b1-3)GlcNAc(b1-2)Man): -0.221
glycan array binding signal (z-score) [11]: 2.17
glycan array binding signal (z-score) [12]: 1.42
glycan array binding signal (z-score) [13]: -0.304
glycan array binding signal (z-score) [14]: -0.348
glycan array binding signal (z-score) [15]: -0.271
glycan array binding signal (z-score) [16]: 2.06
glycan array binding signal (z-score) [17]: 2.28
glycan array binding signal (z-score) [18]: -0.071
glycan array binding signal (z-score) (Gal3S6S(b1-4)GlcNAc): 0.325
glycan array binding signal (z-score) (Gal4S(b1-4)GlcNAc): -0.373
glycan array binding signal (z-score) (Gal6S(b1-4)Glc6S): 2.21
glycan array binding signal (z-score) (Gal6S(b1-4)GlcNAc): 0.037
glycan array binding signal (z-score) (Gal6S(b1-4)GlcNAc6S): 2.01
glycan array binding signal (z-score) [19]: 0.36
glycan array binding signal (z-score) [20]: -0.138
glycan array binding signal (z-score) [21]: -0.374
glycan array binding signal (z-score) [22]: -0.39
glycan array binding signal (z-score) [23]: 19.1
glycan array binding signal (z-score) [24]: 0.265
glycan array binding signal (z-score) [25]: -0.326
glycan array binding signal (z-score) [26]: -0.32
glycan array binding signal (z-score) [27]: -0.398
glycan array binding signal (z-score) [28]: -0.343
glycan array binding signal (z-score) [29]: -0.267
glycan array binding signal (z-score) [30]: 2
glycan array binding signal (z-score) [31]: -0.398
glycan array binding signal (z-score) [32]: -0.387
glycan array binding signal (z-score) [33]: -0.371
glycan array binding signal (z-score) [34]: -0.377
glycan array binding signal (z-score) [35]: 0.04
glycan array binding signal (z-score) [36]: -0.338
glycan array binding signal (z-score) [37]: -0.329
glycan array binding signal (z-score) [38]: -0.363
glycan array binding signal (z-score) [39]: -0.32
glycan array binding signal (z-score) [40]: -0.356
glycan array binding signal (z-score) [41]: 1.81
glycan array binding signal (z-score) [42]: 0.297
glycan array binding signal (z-score) [43]: 5.2
glycan array binding signal (z-score) [44]: -0.083

— the supplement of paper PMC8728848
